Results: PubChem BioAssay (NCATS)
Values joined by “and” are separate entries in the source; they are usually repeats but may differ in a detail not shown here. Equal entries are not always repeated. Records with an inconclusive call do not appear. Some compounds were tested as several samples or in several runs, with calls that do not always agree. Active and inactive are the calls of the source. Unless noted, calls come from the whole dose curve; as a rule, active = well fitted curve in the direction sought with a large enough effect; inconclusive = small, poorly fitted or top-dose-only effect, or another doubt; inactive = no such curve, though single readings can be large; an effect the other way counts as inactive or inconclusive.

Assays:
[1] = molecular target: Lysosomal acid glucosylceramidase (Homo sapiens) (UniProt P04062); assay: Glucocerebrosidase-p2 (AID 348; in the data active = potency below about 10 µM; note: potency is the fitted concentration of half-maximal effect); conditions: purified GBA, blue fluorogenic substrate, 40 min
Sequence of Lysosomal acid glucosylceramidase (Homo sapiens) (P04062 whole entry, looked up): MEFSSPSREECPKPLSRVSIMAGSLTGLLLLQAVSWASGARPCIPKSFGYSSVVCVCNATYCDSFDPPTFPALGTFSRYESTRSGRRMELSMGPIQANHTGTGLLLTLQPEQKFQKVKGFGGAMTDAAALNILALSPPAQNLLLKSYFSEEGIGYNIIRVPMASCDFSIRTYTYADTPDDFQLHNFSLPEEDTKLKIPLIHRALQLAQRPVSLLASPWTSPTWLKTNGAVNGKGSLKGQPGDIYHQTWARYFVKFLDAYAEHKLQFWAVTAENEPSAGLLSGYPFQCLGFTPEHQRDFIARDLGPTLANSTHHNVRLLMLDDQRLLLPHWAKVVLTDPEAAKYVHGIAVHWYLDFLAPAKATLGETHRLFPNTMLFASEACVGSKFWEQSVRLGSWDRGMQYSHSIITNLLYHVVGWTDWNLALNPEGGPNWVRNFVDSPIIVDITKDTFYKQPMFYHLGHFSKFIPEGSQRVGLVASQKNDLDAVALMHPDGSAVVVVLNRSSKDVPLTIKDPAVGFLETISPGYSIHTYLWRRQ
Method in brief: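 Compounds titrated from 0.6 nM upwards against 0.2 nM enzyme in pH 5.9 citric acid/KH2PO4, taurocholate, tween-20; blue fluorogenic substrate 80 uM, 40 min room temperature, stopped and read Ex 365/Em 440 for AC50.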

[2] = AP1 Signaling Pathway (AID 357; active = well fitted curve in either direction with a large enough effect, not every such curve was filed as active;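 note: ME-180 reporter cells stimulated with EGF at its EC50 level; % is set by controls: 0 for no effect and ±100 for the full control effect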); conditions: ME-180 AP-1-bla reporter, EGF-induced, beta-lactamase ratio, 5 h; at 7.69 µM (top of the series) unless noted
Method in brief: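 In this screen, ME-180 cells in Opti-MEM with 0.5% dialyzed FBS received EC50 EGF and compound titrations for 5 h. AP-1 reporter beta-lactamase was detected via CCF4 ratio, giving AC50 for positive and negative modulators.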

[3] = NFAT Signaling Pathway (AID 444; active = well fitted curve in either direction with a large enough effect, not every such curve was filed as active;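 note: carbachol stimulus at about its EC50 of 1 µM final; % is set by controls: 0 for no effect and ±100 for the full control effect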); conditions: Jurkat NFAT-bla M1, carbachol, beta-lactamase ratio, 5 h; at 7.69 µM (top of the series) unless noted
Method in brief: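 Jurkat cells with NFAT-driven β-lactamase reporter and co-expressed M1 receptor, stimulated with carbachol (final 1 uM, ~EC50), compound titration, 5 h at 37 °C. CCF4 loaded 1 h at RT; 460/530 nm ratio gave %activity and AC50.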

[4] = Stat Signaling Pathway (AID 446; active = well fitted curve in either direction with a large enough effect, not every such curve was filed as active;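 note: ME-180 cervical cancer cells given 40 pM IL-6 alongside compound; SIE-controlled beta-lactamase reporter measured as 460/530 nm FRET emission ratio; % is set by controls: 0 for no effect and ±100 for the full control effect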); conditions: ME-180 SIE beta-lactamase reporter, IL-6 stimulated, 5 h; at 7.69 µM (top of the series) unless noted
Method in brief: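 Screening format detects activators and inhibitors alike: ME-180 SIE-bla cells stimulated at 40 pM IL-6 for 5 hrs with compound, then dual-emission beta-lactamase read at 405 nm excitation.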

[5] = molecular target: Glucocorticoid receptor (Homo sapiens) (UniProt P04150); assay: GR-EFC Redistribution (AID 451; calls by dose curve; note: potency is the fitted concentration of half-maximal effect); conditions: CHO-K1 GR-EFC translocation, beta-gal luminescence, 2 h
Sequence of Glucocorticoid receptor (Homo sapiens) (P04150 whole entry, looked up, the tested form may be a part): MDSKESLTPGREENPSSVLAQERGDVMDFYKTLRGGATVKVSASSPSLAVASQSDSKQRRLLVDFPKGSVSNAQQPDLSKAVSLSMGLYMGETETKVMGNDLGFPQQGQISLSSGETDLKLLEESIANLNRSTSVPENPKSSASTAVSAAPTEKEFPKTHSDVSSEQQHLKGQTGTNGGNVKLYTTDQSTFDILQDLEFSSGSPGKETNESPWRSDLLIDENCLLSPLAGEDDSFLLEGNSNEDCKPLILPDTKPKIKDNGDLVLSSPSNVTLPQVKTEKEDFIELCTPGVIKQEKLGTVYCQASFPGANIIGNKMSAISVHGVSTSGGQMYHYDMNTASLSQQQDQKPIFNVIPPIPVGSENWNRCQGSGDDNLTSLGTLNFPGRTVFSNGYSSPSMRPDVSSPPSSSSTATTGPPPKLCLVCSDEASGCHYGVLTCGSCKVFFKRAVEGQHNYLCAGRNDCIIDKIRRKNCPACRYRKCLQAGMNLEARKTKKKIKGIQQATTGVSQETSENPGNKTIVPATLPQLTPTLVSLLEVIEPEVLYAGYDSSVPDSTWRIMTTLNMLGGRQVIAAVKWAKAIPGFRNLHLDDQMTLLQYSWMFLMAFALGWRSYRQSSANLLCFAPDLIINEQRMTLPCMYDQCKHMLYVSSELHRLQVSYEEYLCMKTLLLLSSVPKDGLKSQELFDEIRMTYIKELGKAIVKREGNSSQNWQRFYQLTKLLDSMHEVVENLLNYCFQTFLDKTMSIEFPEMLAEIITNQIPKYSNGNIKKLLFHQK
Method in brief: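 CHO-K1 cells expressing nuclear EA and GR-ED fragments of b-gal; compounds titrated up to 46 uM final, 2 h at 37 C. GR nuclear translocation read as complemented b-gal luminescence after 1 h RT detection.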

[6] = molecular target: Mitogen-activated protein kinase 10 (Mus musculus) (UniProt Q61831); assay: JNK3 AlphaScreen Assay (AID 530; active = well fitted curve in either direction with a large enough effect, not every such curve was filed as active;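 note: kinase came from lysate of stimulated human HepG2 cells; signal reports phosphorylation of biotinylated GST-cJun 1-79 at Ser73 with 10 µM ATP; % is set by controls: 0 for no effect and ±100 for the full control effect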); conditions: JNK3 lysate, c-Jun phosphorylation; series mostly up to 57.1 µM
Method in brief: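 qHTS format: compounds tested as titrations against IL-1beta/TNF-alpha-activated HepG2 lysate JNK3 with biotin-GST-cJun substrate and 10 uM ATP at room temperature. Loss of anti-phospho-cJun AlphaScreen signal indicates inhibition.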

[7] = qHTS Assay for Lipid Storage Modulators (AID 1519; calls by dose curve); conditions: Drosophila S3 cells, BODIPY lipid droplet/cell ratio, laser cytometry, cells loaded with oleic acid; for activity change, negative = inhibition: at 57.5 µM (top of the series)
Method in brief: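 Cells seeded at 5,000 per well were treated with compounds over a concentration series and loaded with oleic acid (400 uM, as added). Lipid droplet fluorescence (488 nm excitation, 500-530 nm channel) was read by laser-scanning cytometry and normalized to 20 uM Triacsin C.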

[8] = molecular target: Dual specificity protein kinase CLK4 (Homo sapiens) (UniProt Q9HAZ1); assay: qHTS Assay for Inhibitors of CDC-like Kinase 4 (Kinase-Glo Assay) (AID 1770); conditions: recombinant Clk4, Kinase-Glo ATP depletion luminescence; series mostly up to 66.7 µM; note: potency is the fitted concentration of half-maximal effect; nearly all actives have a fitted effect of over 65% in size
Sequence of Dual specificity protein kinase CLK4 (Homo sapiens) (Q9HAZ1 whole entry, looked up): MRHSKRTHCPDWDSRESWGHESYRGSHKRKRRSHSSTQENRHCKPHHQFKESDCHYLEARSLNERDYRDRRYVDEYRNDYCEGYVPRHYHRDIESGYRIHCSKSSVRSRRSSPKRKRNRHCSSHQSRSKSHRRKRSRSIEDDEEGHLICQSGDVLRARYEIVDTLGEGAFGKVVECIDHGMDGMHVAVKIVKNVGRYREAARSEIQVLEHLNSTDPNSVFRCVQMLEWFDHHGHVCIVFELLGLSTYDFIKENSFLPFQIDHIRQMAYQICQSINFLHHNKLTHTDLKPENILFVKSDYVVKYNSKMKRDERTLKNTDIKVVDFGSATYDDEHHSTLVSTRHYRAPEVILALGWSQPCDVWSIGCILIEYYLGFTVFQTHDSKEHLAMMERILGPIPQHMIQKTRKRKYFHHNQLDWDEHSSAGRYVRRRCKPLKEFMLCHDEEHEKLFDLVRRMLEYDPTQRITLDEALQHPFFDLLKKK
Method in brief: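 Clk4 25 nM, RS peptide 100 uM, ATP 1 uM, pH 7.5 Tris, 10 mM MgCl2, 2.5 mM DTT; 4.5 h RT; ATP depletion read by Kinase-Glo luminescence.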

[9] = molecular target: Dual specificity protein kinase CLK4 (Homo sapiens) (UniProt Q9HAZ1); assay: qHTS Assay for Inhibitors of CDC-like Kinase 4 (ADP-Glo Assay) (AID 1771); conditions: recombinant CLK4, ADP-Glo luminescence; series mostly up to 80 µM; note: potency is the fitted concentration of half-maximal effect; nearly all actives have a fitted effect of over 70% in size
Method in brief: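 Kinase reaction: Clk4 at 25 nM, RS repeat peptide substrate at 100 uM, ATP at 1 uM, 1 hr, room temperature. Product ADP detected as luciferase signal via ADP-Glo.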

[10] = molecular target: Dual specificity protein kinase CLK4 (Homo sapiens) (UniProt Q9HAZ1); assay: qHTS Assay for Inhibitors of CDC-like Kinase 4 (ADP-FP Assay) (AID 1795); conditions: Transcreener ADP fluorescence polarization; series mostly up to 50 µM; note: potency is the fitted concentration of half-maximal effect; nearly all actives have a fitted effect of over 60% in size
Method in brief: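 Kinase activity was followed as ADP output, converted from fluorescence polarization with a calibration curve. Reactions ran one hour at low ATP (1 uM) with RS peptide substrate.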

[11] = molecular target: Ubiquitin carboxyl-terminal hydrolase 1 (Homo sapiens) (UniProt O94782); assay: Inhibitors of USP1/UAF1: Pilot qHTS (AID 504865); conditions: purified USP1/UAF1, Ub-rhodamine cleavage fluorescence; series mostly up to 54.9 µM;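 note: rhodamine fluorescence freed from ubiquitin-rhodamine substrate followed over time; top concentration of the series differs between compounds; % is set by controls: 0 for no effect and ±100 for the full control effect; nearly all actives have a fitted effect of over 35% in size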
Sequence of Ubiquitin carboxyl-terminal hydrolase 1 (Homo sapiens) (O94782 whole entry, looked up): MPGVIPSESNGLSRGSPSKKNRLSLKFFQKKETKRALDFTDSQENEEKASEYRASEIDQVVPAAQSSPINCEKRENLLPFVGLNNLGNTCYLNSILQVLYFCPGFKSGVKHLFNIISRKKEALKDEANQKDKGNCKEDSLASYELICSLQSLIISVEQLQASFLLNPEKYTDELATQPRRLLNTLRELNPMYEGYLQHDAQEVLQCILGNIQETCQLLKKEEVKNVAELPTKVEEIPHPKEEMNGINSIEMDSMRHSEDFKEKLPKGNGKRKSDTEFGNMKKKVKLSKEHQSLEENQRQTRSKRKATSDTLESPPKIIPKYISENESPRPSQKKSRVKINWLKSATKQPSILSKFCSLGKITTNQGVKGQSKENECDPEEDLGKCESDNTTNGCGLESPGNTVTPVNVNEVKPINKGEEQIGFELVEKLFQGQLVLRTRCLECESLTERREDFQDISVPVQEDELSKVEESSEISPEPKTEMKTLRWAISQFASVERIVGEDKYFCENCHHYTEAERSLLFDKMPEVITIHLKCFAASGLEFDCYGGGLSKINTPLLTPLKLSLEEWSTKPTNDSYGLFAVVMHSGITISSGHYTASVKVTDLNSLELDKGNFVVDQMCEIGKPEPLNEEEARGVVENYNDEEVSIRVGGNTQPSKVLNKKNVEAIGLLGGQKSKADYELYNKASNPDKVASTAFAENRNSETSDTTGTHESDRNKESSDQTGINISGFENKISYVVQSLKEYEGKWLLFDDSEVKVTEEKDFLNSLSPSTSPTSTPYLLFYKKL
Method in brief: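 Enzyme-free wells gave the negative control, while test wells held 1nM USP1/UAF1 preincubated with compound for 15 min at room temperature. Ub-Rho at 150nM final started the reaction, and fluorescence at 480/540 nm was recorded kinetically.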

[12] = molecular target: Rap guanine nucleotide exchange factor 3 (Homo sapiens) (UniProt O95398); assay: Confirmatory qHTS for agonist of cAMP-regulated guanine nucleotide exchange factor 3 (EPAC1) (AID 1645881); conditions: EPAC1 Rap1B BODIPY-GDP exchange fluorescence; series mostly up to 154 µM;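 note: EPAC1 catalysed release of BODIPY-GDP from Rap1B seen as fluorescence loss; 100% = effect of cAMP agonist control; nearly all actives have a fitted effect of over 75% in size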
Sequence of Rap guanine nucleotide exchange factor 3 (Homo sapiens) (O95398 whole entry, looked up): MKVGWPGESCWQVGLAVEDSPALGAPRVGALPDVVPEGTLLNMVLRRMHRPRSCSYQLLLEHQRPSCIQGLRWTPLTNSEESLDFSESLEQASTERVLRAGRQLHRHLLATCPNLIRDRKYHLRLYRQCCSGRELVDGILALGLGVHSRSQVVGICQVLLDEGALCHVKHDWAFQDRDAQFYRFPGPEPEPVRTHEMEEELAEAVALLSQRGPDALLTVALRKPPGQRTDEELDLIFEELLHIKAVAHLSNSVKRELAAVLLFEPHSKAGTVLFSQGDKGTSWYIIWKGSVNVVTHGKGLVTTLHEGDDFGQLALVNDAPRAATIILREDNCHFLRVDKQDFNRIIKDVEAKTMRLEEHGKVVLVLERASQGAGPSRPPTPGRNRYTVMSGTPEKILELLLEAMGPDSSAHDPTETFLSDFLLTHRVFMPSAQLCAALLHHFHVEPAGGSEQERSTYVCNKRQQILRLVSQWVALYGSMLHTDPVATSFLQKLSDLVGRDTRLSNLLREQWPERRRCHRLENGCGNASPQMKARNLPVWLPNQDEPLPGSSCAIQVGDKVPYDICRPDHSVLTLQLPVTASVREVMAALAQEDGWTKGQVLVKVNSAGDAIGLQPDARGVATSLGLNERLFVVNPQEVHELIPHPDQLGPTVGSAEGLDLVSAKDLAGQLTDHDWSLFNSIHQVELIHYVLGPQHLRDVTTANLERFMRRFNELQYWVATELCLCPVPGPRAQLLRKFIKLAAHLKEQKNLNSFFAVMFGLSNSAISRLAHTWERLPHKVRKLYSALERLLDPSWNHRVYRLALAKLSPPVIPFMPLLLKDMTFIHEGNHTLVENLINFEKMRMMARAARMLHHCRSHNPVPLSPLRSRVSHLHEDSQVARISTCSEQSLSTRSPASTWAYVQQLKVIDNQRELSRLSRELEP

[13] = molecular target: Rap guanine nucleotide exchange factor 4 (Homo sapiens) (UniProt Q8WZA2); assay: Confirmatory qHTS for agonist of cAMP-regulated guanine nucleotide exchange factor 4 (EPAC2) (AID 1645884); conditions: EPAC2 GEF activity, Rap1B-BODIPY-GDP fluorescence; series mostly up to 154 µM;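 note: nucleotide exchange releases bodipy-GDP from Rap1 and this lowers its fluorescence; % is set by controls: 0 for no effect and ±100 for the full control effect; nearly all actives have a fitted effect of over 65% in size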
Sequence of Rap guanine nucleotide exchange factor 4 (Homo sapiens) (Q8WZA2 whole entry, looked up): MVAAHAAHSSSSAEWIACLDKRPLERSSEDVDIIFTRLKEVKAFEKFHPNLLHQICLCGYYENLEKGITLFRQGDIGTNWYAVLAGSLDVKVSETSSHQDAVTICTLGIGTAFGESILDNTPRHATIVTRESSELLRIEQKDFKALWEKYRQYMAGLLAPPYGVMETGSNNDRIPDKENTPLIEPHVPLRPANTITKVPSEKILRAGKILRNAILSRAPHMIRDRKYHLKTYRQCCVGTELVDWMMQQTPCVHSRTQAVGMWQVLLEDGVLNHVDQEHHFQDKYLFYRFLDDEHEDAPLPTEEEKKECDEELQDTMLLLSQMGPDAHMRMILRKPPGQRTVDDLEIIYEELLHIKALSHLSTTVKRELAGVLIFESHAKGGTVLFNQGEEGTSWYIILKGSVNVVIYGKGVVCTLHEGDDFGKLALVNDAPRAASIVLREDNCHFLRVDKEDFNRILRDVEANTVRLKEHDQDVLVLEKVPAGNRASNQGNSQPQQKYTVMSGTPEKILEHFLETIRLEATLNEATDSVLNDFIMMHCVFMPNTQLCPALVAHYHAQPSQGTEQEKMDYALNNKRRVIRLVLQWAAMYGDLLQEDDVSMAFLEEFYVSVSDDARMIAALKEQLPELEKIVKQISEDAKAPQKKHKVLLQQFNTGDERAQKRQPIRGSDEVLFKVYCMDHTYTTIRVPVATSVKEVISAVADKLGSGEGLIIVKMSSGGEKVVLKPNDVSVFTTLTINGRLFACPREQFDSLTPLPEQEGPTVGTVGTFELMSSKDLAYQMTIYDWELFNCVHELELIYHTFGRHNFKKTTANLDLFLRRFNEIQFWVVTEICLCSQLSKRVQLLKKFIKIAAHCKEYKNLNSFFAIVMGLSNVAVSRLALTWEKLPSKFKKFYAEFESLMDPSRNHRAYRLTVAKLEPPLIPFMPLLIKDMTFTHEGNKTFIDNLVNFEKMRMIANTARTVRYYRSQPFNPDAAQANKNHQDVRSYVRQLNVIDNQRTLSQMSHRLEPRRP

[14] = molecular target: Rap guanine nucleotide exchange factor 4 (Homo sapiens) (UniProt Q8WZA2); assay: Confirmatory qHTS for antagonist of cAMP-regulated guanine nucleotide exchange factor 4 (EPAC2) (AID 1645885); conditions: EPAC2 Rap1B-BODIPY-GDP exchange fluorescence, biochemical; series mostly up to 114 µM; note: nearly all actives have a fitted effect of over 25% in size; note: potency is the fitted concentration of half-maximal effect
[15] = molecular target: Cytochrome P450 3A4 (Homo sapiens) (UniProt P08684); assay: qHTS Assay for Inhibitors and Substrates of Cytochrome P450 3A4 (AID 884); conditions: recombinant CYP3A4, Luciferin-PPXE luminescence; series mostly up to 57.1 µM; note: nearly all actives have a fitted effect of over 50% in size; note: potency is the fitted concentration of half-maximal effect
Sequence of Cytochrome P450 3A4 (Homo sapiens) (P08684 whole entry, looked up): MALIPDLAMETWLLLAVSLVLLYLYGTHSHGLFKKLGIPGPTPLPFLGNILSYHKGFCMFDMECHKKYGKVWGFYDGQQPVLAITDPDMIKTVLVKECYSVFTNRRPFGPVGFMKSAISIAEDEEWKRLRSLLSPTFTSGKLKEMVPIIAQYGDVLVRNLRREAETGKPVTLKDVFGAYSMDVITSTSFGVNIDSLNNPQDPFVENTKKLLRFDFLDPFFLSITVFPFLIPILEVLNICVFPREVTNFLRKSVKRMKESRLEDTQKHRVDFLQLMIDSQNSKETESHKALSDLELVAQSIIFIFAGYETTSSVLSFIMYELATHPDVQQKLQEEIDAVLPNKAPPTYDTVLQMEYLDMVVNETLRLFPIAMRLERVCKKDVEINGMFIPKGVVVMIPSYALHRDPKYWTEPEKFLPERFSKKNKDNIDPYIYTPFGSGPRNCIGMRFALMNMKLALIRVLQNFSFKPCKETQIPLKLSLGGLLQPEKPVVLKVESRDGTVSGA
Method in brief: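 20 nM human CYP3A4 with 25 uM Luciferin-PPXE (at KM) in 200 mM KPO4, preincubated 10 min with compound; NADPH regeneration started a 60 min RT reaction. Luciferin detected by luminescence, normalized to 57 uM ketoconazole as full inhibition.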

[16] = molecular target: Cytochrome P450 3A4 (Homo sapiens) (UniProt P08684); assay: qHTS Assay for Activators of Cytochrome P450 3A4 (AID 885); conditions: recombinant CYP3A4, Luciferin-PPXE luminescence, 60 min; series mostly up to 57.1 µM; note: nearly all actives have a fitted effect of over 65% in size; note: potency is the fitted concentration of half-maximal effect
Method in brief: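 Steps: enzyme/substrate mix dispensed; compound added, 10 min RT; NADPH regeneration solution added, 60 min RT; luciferin detection buffer stops reaction; 20 min later luminescence measured.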

[17] = Confirmation and Secondary Assay for Modulators of Hemoglobin Beta Chain Splicing at IVS2 654 locus (AID 910); conditions: HeLa EGFP-654 splicing reporter, GFP fluorescence, 48 h; series mostly up to 38.3 µM;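 note: HeLa cells stably carrying EGFP split by mutant beta-globin IVS2-654 intron; % of control where 0% means no effect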
Method in brief: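 HeLa cells stably expressing EGFP interrupted by β-globin IVS2-654 intron, seeded overnight in Opti-MEM/2% FCS, then treated 2 days at 37 °C. Restored splicing read as total peak GFP intensity per well by laser scanning cytometry (488 nm excitation, 500–520 nm emission); 500 nM antisense PNA as control.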

[18] = molecular target: Rap guanine nucleotide exchange factor 3 (Homo sapiens) (UniProt O95398); assay: Confirmatory qHTS for antagonist of cAMP-regulated guanine nucleotide exchange factor 3 (EPAC1) (AID 1645880); conditions: EPAC1 Rap1B-BODIPY-GDP exchange, fluorescence; series mostly up to 115 µM;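 note: plate controls were DMSO only for no effect and full effect of the ATA control for full effect; nearly all actives have a fitted effect of over 55% in size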
Method in brief: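 Nucleotide exchange uses 100 nM EPAC1, 250 nM RAP1B-BODIPY-GDP and 50 uM GDP, with compounds in a concentration-titration series. After 5 min at room temperature, fluorescence (480 nm ex/540 nm em) is read every 5 min for 30 min. Data are normalized to control ATA and DMSO.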

[19] = Confirmation and Secondary Assay for Modulators of Hemoglobin Beta Chain Splicing at IVS2 705 locus (AID 930); conditions: HeLa EGFP-705 splicing reporter, GFP fluorescence, 48 h; series mostly up to 38.3 µM;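 note: HeLa cells stably expressing the EGFP-705 splicing reporter; GFP fluorescence per well restored by corrected splicing of the IVS2-705 intron in EGFP; % of control where 0% means no effect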
Method in brief: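 Per-well GFP, captured at 1 x 8 µm resolution with 488 nm excitation, served as the read-out for HeLa EGFP-705 cells incubated 2 days with test compound versus DMSO.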

[20] = measured here: cell count channel max response
[21] = measured here: lipid channel max response

Cc1ccccc1-c1ccc2ncnc(N(C)Cc3ccco3)c2c1
23.2%: max response [7, 21]
inactive: Potency [1] > 11.4 µM | activity change, negative = inhibition [2] -8.93% | activity change, negative = inhibition [3] -28.4% | activity, negative = inhibition [4] -13.4% | Potency [5] > 46 µM | Potency [6] | activity change, negative = inhibition [7] 2.17% | Potency [11] | Potency [12] | Potency [13]
active: Potency [8] 14.1 µM | Potency [9] 14.1 µM | Potency [10] 12.6 µM | Potency [14] 31.2 µM
20.6%: max response [7, 20]

CC(=O)OC1CC[C@]2(C)C(CC(OC(C)=O)[C@@]3(C)C4=CC(=O)OC(c5ccoc5)[C@]4(C)CCC23)C1(C)C (stereo partly specified)
inactive and 2.51 µM (active): Potency [15]
-14.8% and -4.52% and 18.3%: max response [7, 21]
6.31 µM (active) and inactive: Potency [16]
inactive: Potency [17] | activity change, negative = inhibition [7] -24.5% and -12.6% and 0.61% | Potency [18] | Potency [12] | Potency [13]
6.99% and 9.73% and 16%: max response [7, 20]

CC1(C)C=CC(=O)[C@]2(C)C1CC(=O)[C@]1(C)C2CC[C@@]2(C)C(c3ccoc3)OC(=O)C3OC321 (stereo partly specified)
-7.57%: max response [7, 20]
-18.1%: max response [7, 21]
inactive: Potency [16] | Potency [17] | outcome [19] | activity change, negative = inhibition [7] -11.5% | Potency [11] | Potency [18] | Potency [12] | Potency [13] | Potency [14]
